Source: PubChem (National Center for Advancing Translational Sciences (NCATS))
This is a sample that favours compounds with a hit; in the whole collection about 1.5% have one here.
Nrf2 activator – qHTS of Nrf2 Activators; Potency, µM (doses to about 46.1 µM), hits mostly activators; AREc32 ARE-luciferase reporter (MCF7-derived line), luminescence, 24 h; AID 624171, 2012; 410,000 tested, 0.31% active; also: nearly all actives have a fitted effect of over 65% in size
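Each well held 1000 AREc32 cells, which were incubated with compound for 24 hr at 37 deg C after overnight attachment, and ARE reporter activity was quantified by firefly luciferase luminescence.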
IL-2 act – qHTS of IL-2 Activators. IL-2 activation reporter assay, cell-based qHTS; stimulated with anti-CD3/CD4/CD28 beads; in transgenic mouse T cells. activation, % (series mostly up to about 46 µM). 360,000 tested, 0.065% active. AID 652025, 2013; in the data active = activation above about 50%; inconclusive = mostly about 30% to 49%
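Unstimulated transgenic mouse T cells, 750 per well, received compound and, after 60 minutes, anti-CD3/anti-CD4 bead plus anti-CD28 stimulation. EGFP and DsRed were quantified after 18 hours.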
12-LOX inh – Primary qHTS assay for inhibitors of human arachidonate 12S-lipoxygenase (ALOX12): Round 2; Polyunsaturated fatty acid lipoxygenase ALOX12 (Homo sapiens), P18054; purified 12hLO, xylenol orange hydroperoxide absorbance; Potency, µM (highest dose often 108 µM), hits mostly inhibitors; 580,000 tested, 1.1% active; AID 1671190, 2021
Target sequence (P18054 whole entry, looked up): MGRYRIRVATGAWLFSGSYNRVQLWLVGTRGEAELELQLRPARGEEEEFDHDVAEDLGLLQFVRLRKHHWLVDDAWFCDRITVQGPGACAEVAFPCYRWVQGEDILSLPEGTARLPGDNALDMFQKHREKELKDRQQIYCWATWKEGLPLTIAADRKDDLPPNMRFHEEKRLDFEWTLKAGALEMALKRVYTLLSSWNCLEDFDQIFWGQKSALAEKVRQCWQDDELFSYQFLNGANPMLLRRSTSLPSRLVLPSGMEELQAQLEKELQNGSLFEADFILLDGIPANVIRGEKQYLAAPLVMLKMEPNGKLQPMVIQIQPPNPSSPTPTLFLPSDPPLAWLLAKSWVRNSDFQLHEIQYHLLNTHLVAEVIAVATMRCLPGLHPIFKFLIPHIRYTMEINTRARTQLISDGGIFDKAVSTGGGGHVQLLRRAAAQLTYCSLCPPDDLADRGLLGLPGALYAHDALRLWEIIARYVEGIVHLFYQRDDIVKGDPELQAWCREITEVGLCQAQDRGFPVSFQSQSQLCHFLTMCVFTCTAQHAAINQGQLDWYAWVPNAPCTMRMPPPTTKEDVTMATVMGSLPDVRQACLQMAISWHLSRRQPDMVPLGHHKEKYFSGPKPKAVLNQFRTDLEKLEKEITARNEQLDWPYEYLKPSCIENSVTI
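Hydroperoxide product was detected by ferrous iron/xylenol orange as the 573 to 405 nm absorbance ratio. Arachidonic acid at 40 uM (final) was turned over for 30 min at room temperature by 150 nM human 12hLO, pH 7.0 Hepes buffer, after 15 min compound preincubation.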
a7 integrin act – qHTS for Activators of Integrin-Mediated Alleviation for Muscular Dystrophy; Potency, µM (titrated, usually from 38.3 µM), usual class: activators; 350,000 tested, 0.064% active; alpha7betagal myoblasts, beta-gal FDG fluorescence, 48 h; also: nearly all actives have a fitted effect of over 60% in size
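Alpha7betagal+/- myoblasts (passage 13) were plated 16-24 hr, then exposed to compounds (1:260 dilution of DMSO stock) for 48 hours at 37C. After MPER lysis, β-galactosidase reporter activity was read as FDG fluorescence (ex 480/em 540) after 30 minutes.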
uPA surface inh – qHTS for Inhibitors of Cell Surface uPA Generation. cell surface uPA generation assay, qHTS. Potency, µM (doses to about 38.3 µM), usual class: inhibitors. 330,000 tested, 0.31% active. AID 540303, 2011; active = well fitted inhibition curve with a large enough effect; inconclusive = small, poorly fitted or top-dose-only effect; inactive = no such curve, though single readings can be large or run the other way; tested in mouse RAW 264.7 cells; also: nearly all actives have a fitted effect of over 55% in size
A number is an active result; . = inactive; ? = inconclusive; / = no result given. Unless noted, calls follow the shape of the dose curve; as a rule, active = well fitted curve in the direction sought with a large enough effect; inconclusive = small, poorly fitted or top-dose-only effect, or another doubt; inactive = no such curve, though single readings can be large; an effect the other way counts as inactive or inconclusive.

SMILES	Nrf2 activator	IL-2 act	12-LOX inh	a7 integrin act	uPA surface inh
Cc1ccc(C)c(NC(=S)N/N=C2/CCCCc3ccccc32)c1	.	.	50.1µM	.	.
Cc1ccsc1C(=O)NCc1ccccn1	/	/	.	/	/
CCCC(=O)Nc1ccc(Cl)c(NC(=S)NC(=O)c2ccco2)c1	.	.	.	.	.
COc1cc(-c2noc(C)c2C#Cc2ccccn2)cc(OC)c1OC	.	.	?	.	0.355µM
CN(C)CCN1CCN(C2CN(Cc3cn(Cc4cccc(C(F)(F)F)c4)nn3)S(=O)(=O)C2)CC1 (configuration not stated)	.	.	?	/	/
Cc1ccc(NC(=O)CN2C(=O)C3(SCC(=O)N3c3ccc(C)cc3)c3ccccc32)cc1 (configuration not stated)	/	/	.	/	/
Cc1ccc(C2=NC3(CCN(C(=O)COc4ccc(Cl)cc4)CC3)ON2)cc1	/	/	.	/	/
Oc1ccc(/C=N/NC(=S)NCc2ccco2)cc1	.	.	.	.	.
Cc1nn(-c2ccccc2)c(=O)c2ccccc12	.	.	.	.	.
COc1ccc(-c2csc(NC(=O)C(CC(=O)O)N3CCOCC3)n2)cc1 (configuration not stated)	.	.	.	?	.
Cc1ccc(-c2cc(C(=O)Nc3ccccc3C)c3ccccc3n2)o1	.	.	5µM	.	.
CCc1ccc2oc(-c3cc(N)ccc3O)nc2c1	4.5µM	.	?	.	.
Cc1cc(C(=O)Nc2nnc(C(F)(F)F)s2)no1	.	.	.	?	/
NCCCC[C@@H]1NC(=O)[C@H](CCC(=O)O)NC(=O)c2cc([N+](=O)[O-])cc(I)c2SC[C@@H](C(=O)NCC(N)=O)NC1=O	.	.	40µM	.	.
COc1ccc(-c2nc(C(C)C)nc3c2CCN(C(=O)Nc2ccccc2)CC3)cc1	/	/	.	/	/
CN(C)c1ccc(C(=C2C=CC(=[N+](C)C)C=C2)c2ccccc2)cc1	/	/	0.322µM	/	/
COc1ccc(C(=O)N2CC[C@H]3CC(=O)N(CCc4cnc[nH]4)CC[C@H]3C2)cc1	/	/	.	/	/
COc1ccc(C(=O)N2CCC3(CC2)NC(=O)N(c2cccc(Cl)c2)N3)cc1	/	/	1.8µM	/	/
CCOC(=O)CC(=O)CSc1ccc2nnc(-c3cccc(F)c3)n2n1	.	.	.	.	/
N=C1/C(=C\c2ccc(-c3cccc(C(=O)O)c3)o2)C(=O)N=C2SC=C(c3ccccc3)N12	.	.	39.8µM	.	.
CCN1C(=O)S/C(=C/c2cn(CC(=O)OC)c3ccccc23)C1=O	/	/	.	/	/
O=C(COc1ccc([N+](=O)[O-])cc1)NNC(=S)NC(=O)c1ccc(Br)cc1	.	.	40µM	.	.
Cc1ccc(Cc2c(-c3ccccc3)nc3ccc(Br)cn23)cc1	.	.	6.3µM	.	/
Cc1cc(C2=NNC(=NCCc3ccccc3)SC2)c(C)n1CC1CCCO1 (configuration not stated)	.	.	?	.	.
O=[N+]([O-])c1ccc(Cl)c(/C=N/N2CCN(c3ccccc3)CC2)c1	13µM	.	.	.	.
SMILES	Nrf2 activator	IL-2 act	12-LOX inh	a7 integrin act	uPA surface inh
Clc1ccc2nc(-c3ccco3)c(Cc3ccsc3)n2c1	11µM	.	?	/	/
CCN1C(=O)N[C@@H](c2ccc(Br)cc2)C(C(C)=O)=C1C	.	.	.	.	.
COC(=O)c1c(NC(=O)c2ccco2)c2cc(NC(C)CCn3cccn3)cnc2n1C (configuration not stated)	/	/	.	/	/
Cc1ccc(-c2cc3c(=O)n(CCNC(=O)c4ccc(C)s4)ccn3n2)c(C)c1	/	/	.	/	/
C/C(CC(C)C)=N\NC(=O)CCC(=O)N/N=C(\C)CC(C)C	/	/	.	/	/
Cc1cccc(NC(=O)CN2C(=O)N/C(=C\c3cccn3-c3cccc(C(=O)O)c3)C2=O)c1	.	.	44.7µM	.	.
Cc1ccc2nc(C)c(C(=O)N3CCN(C(=O)c4ccccc4)CC3)cc2c1	/	/	.	/	/
Cc1cccc(CNc2nc(-c3ccc4c(c3)OCO4)nc3ccccc23)c1	/	/	40µM	/	/
O=C1NN(c2cccc(Br)c2)C(=O)/C1=C/c1ccc(-c2cc([N+](=O)[O-])ccc2O)o1	.	.	/	.	.
CCC(O)C(=O)N1CCC(c2[nH]ncc2-c2cccc(OC)c2)CC1 (configuration not stated)	/	/	.	/	/
CCN1C(=O)C2(CCN(S(=O)(=O)c3ccc(C(C)C)cc3)CC2)c2ccccc21	/	/	.	/	/
COc1cc(NC(=S)Nc2ccccn2)cc(OC)c1	.	.	32µM	.	.
Cc1ccc(-c2cc(C(=O)Nc3cccc(C#N)c3)c3ccccc3n2)o1	/	/	7.08µM	/	/
O=C(O)c1cc2c(ccc3ccccc32)oc1=O	/	/	.	/	/
CC(=O)c1cc2c(ccc3ccccc32)o1	/	/	32µM	/	/
CC(C)(C)NC(=O)N1CCC2(CC1)C(=O)N(CC(=O)NCCc1ccccc1)CN2c1ccccc1	/	/	.	/	/
O=C(COc1ccc(/C=C\[N+](=O)[O-])cc1)N1CCOCC1	.	.	.	.	.
N#Cc1nc(COc2ccc(F)cc2)oc1NCc1ccco1	/	/	.	/	/
CCNc1c(NS(=O)(=O)c2cc(C)cc(C)c2)c(=O)oc2ccccc12	/	/	.	/	/
COc1cccc(NC(=O)c2cc(-c3ccc(C)o3)nc3ccccc23)c1	.	.	.	.	.
O=C(NC12CC3CC(CC(C3)C1)C2)C1CCN(S(=O)(=O)Cc2ccccc2F)CC1	/	/	.	/	/
CN1c2ccsc2/C(=N/Nc2ccc(F)cc2)CS1(=O)=O	12.6µM	.	?	.	.
Cc1ccc(NS(=O)(=O)c2ccc(NC(=O)CSc3ccc(Cl)cc3)cc2)c(C)c1	.	.	31.6µM	.	.
O=S1(=O)CC(N2CCN(CCO)CC2)CN1Cc1cn(Cc2cccc(C(F)(F)F)c2)nn1 (configuration not stated)	.	.	25µM	/	/
CCN(CC)CCNC(=O)c1ccc(-n2c(-c3ccccc3)cc3c2CCCC3)cc1	11µM	/	?	/	/
SMILES	Nrf2 activator	IL-2 act	12-LOX inh	a7 integrin act	uPA surface inh
CC(NC(=O)Nc1ccc(Cl)c(Cl)c1)C(c1ccccc1)N1CCOCC1 (configuration not stated)	.	.	.	?	5µM
COc1ccc(-c2cc(C(=O)N3CCCCCC3)c3ccccc3n2)cc1	.	.	.	.	?
COCCNc1nc(NCc2ccccc2OC)c2cnn(C)c2n1	.	/	13µM	/	/
Cc1cccc(NC(=S)NN=C2CCCC2)c1C	/	/	28.2µM	/	/
CCOC(=O)c1c(S(=O)(=O)N2CCCC2)nn(CC)c1C	/	/	12.6µM	/	/
S=c1[nH]nc(-c2cc3c(s2)-c2ccccc2CC3)o1	.	.	40µM	.	.
O=C(N/N=C/c1coc2ccc(Cl)cc2c1=O)c1cc(O)cc(O)c1	.	.	44.7µM	.	.
CC(C)c1ccc(CCNC(=O)Cc2cccc3cccnc23)cc1	/	/	.	/	/
O=C(Cc1n[nH]c(=O)c2ccccc12)NCC(=O)N1CCN(c2ccc(F)cc2)CC1	/	/	.	/	/
O=C(Nc1ccccc1F)c1ccc(-c2cccc([N+](=O)[O-])c2)o1	1.41µM	.	.	.	.
